PTEN del growth: growth suppressors of cells with PTEN tumor suppressor deletion; HCT116 PTEN-null viability, CellTiter-Glo, 60 h; hits give low values; viability, % at 10 µM; 1.2% of 140,000 active;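 active = viability at or below a set limit, 4 SD under the median of all tested compounds, cut at about 3.7% in these data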;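 also: PTEN knockout HCT116 line with beta catenin targeted HCT116 as companion control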
Autophagy mod: alters autophagy in cells; calls only at 10 µM (by protocol); MEF GFP-LC3 puncta imaging; test concentration mostly 10 µM; 0.98% of 190,000 active;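 active = percentage of spot-positive cells more than 3 SD above its plate mean, without a fluorescence outlier flag or 80% toxicity; inconclusive = no clear call, values can overlap the other calls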
Insulin prom up: MIN6 insulin promoter up-regulation; MIN6 insulin promoter-GFP reporter, high-content imaging; hits give high values; z-score at 5 µM; 0.3% of 190,000 active; AID 1625;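 active = z-score above 3 at 5 µM with at least 500 cells counted in the well; inconclusive = wells under 500 cells, flagged as cytotoxic or low count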
Insulin prom inh: TRM-6 insulin promoter activity inhibition | TRM-6 cells (human fetal islet line), insulin promoter-eGFP reporter, imaging; reporter expression induced with tamoxifen | inhibition, % at 2 µM | 0.9% of 130,000 active | AID 1273;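 active = inhibition above the mean plus 3 SD, with well images judged a real hit on visual review, cut at about 60% in these data, passing the limit was not always enough; inconclusive = inhibition over the cutoff but images rejected on review; inactive = inhibition not above the cutoff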
Lmaj promast: Leishmania major promastigote growth inhibition | 9% of 200,000 active | inhibition, % at 10 µM | AID 1063 | Leishmania major promastigotes, resazurin fluorescence viability; in the data active = inhibition above about 50%;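 also: promastigotes grown with compound for 44 hours at 28 °C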
bCat KO growth: beta-catenin-lacking colon tumor cell growth suppression. 1.5% of 140,000 active. viability, % at 10 µM. HCT116 beta-catenin knockout viability, CellTiter-Glo, 60 h; hits give low values;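 active = viability at or under a set limit, the compound median less 4 SD, cut at about 6% in these data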
Of the large screens only hits and unclear results are named; the others gave an inactive call. Sampled rows, rich in hits. Any-hit rate of the full collection: about 9.6%.

CCOc1ccc(-n2nnc3c(=O)n(CC(=O)N4CCCc5ccccc54)cnc32)cc1	Lmaj promast 55 (no result: Autophagy mod, Insulin prom inh)
c1ccc(COc2ccc(OCCCCN3CCCC3)cc2)cc1	Lmaj promast 92 (no result: Insulin prom inh)
O=C(N/N=C/c1ccc([N+](=O)[O-])s1)c1ccccc1Br	PTEN del growth 1.8, Lmaj promast 100.5, bCat KO growth 1.9
N#CC1=C2N=C(N)c3ccccc3N2C2=C(C(=O)CCC2)C1c1cccc(Cl)c1 (centres undefined)	Lmaj promast 81
COc1ccc(CCNC(=O)CCc2ccc(S(=O)(=O)NC(C)C)cc2)cc1	Insulin prom inh 71
COc1ccc(Br)cc1C(=O)Nc1ccccc1N1CCN(C(=O)c2ccccc2)CC1	Lmaj promast 55 (no result: PTEN del growth, Insulin prom inh, bCat KO growth)
Cc1ccc(O)c(NC(=O)c2ccco2)c1	none
CC(=O)/C(=N\Nc1ccc(C)cc1)Sc1nncn1C	Autophagy mod active
COc1cc(C(=O)NCc2nnc(SCC(=O)Nc3cc(C)on3)o2)cc(OC)c1OC	none (no result: PTEN del growth, Insulin prom inh, bCat KO growth)
O=C(NC1CCCC1)c1cccc(NC(=O)c2ccco2)c1	Lmaj promast 86
Cc1c(C)c(C)c(S(=O)(=O)N2CCSCC2)c(C)c1C	none (no result: PTEN del growth, Autophagy mod, Insulin prom inh, Lmaj promast, bCat KO growth)
CCOC(=O)c1c(-c2ccc(C)o2)csc1NC(=S)NC(=O)c1ccccc1Br	none (no result: Insulin prom inh)
COc1ccc(Nc2nc(NCc3ccco3)nc(N3CCOCC3)n2)cc1	none (no result: PTEN del growth, Autophagy mod, Insulin prom inh, Lmaj promast, bCat KO growth)
COc1ccc(NC(=O)CC2C(=O)N(C)C(=S)N2Cc2cccs2)cc1 (centres undefined)	Lmaj promast 54
COc1ccccc1-c1nnc(Nc2nc3c(OC)cccc3s2)o1	Lmaj promast 98, bCat KO growth 5.1 (no result: Insulin prom up)
NC(=O)COC(=O)c1ccc(NS(=O)(=O)c2ccc3c(c2)OCCO3)cc1	none (no result: PTEN del growth, Autophagy mod, Insulin prom inh, Lmaj promast, bCat KO growth)
CC(C)Nc1cc(N2CCCC2)ccc1[N+](=O)[O-]	none (no result: Insulin prom inh)
COc1ccc(-n2nnnc2S(=O)(=O)Cc2ccc(C(=O)O)cc2)cc1	none (no result: Insulin prom up)
COc1ccc(C(=O)NCC(=O)N=Nc2c(O)n(Cc3ccccc3)c3ccccc23)cc1OC	none (no result: Insulin prom inh)
Cc1ccc(NC(=O)c2cc(N3CCOCC3)nc3ccccc23)cc1	none
Cc1nc2ccccn2c1C(=O)CSc1ccc(Cl)cc1Cl	none
O=C1N/C(=N\N=C\c2cccs2)SC1Cc1cccc(Cl)c1 (centres undefined)	none (no result: Insulin prom inh)
O=C(COC(=O)C1(c2ccccc2F)CCCC1)Nc1ncc(C(F)(F)F)cc1Cl	none
COc1cc(CNCCc2ccccc2F)ccc1OCc1ccc(Cl)nc1	Lmaj promast 100.4 (no result: Insulin prom up)
CCOc1ccc2nc(N3C(=O)/C(=C/c4ccc(Cl)cc4)NC3=S)sc2c1	Autophagy mod active (no result: Insulin prom inh)
CCOC(=O)N1CCC(N(CCOC)C(=O)Nc2ccc(Cl)c(Cl)c2)CC1	Autophagy mod active (no result: Insulin prom inh)
O=C(COC(=O)c1cccc([N+](=O)[O-])c1)NCc1ccc2c(c1)OCO2	none (no result: Insulin prom inh)
O=c1[nH]c(=O)n(Cc2ccccc2)c2c1CCC2	none (no result: Insulin prom inh)
O=C(NNC(=O)c1ccc([N+](=O)[O-])cc1Cl)c1ccncc1	Lmaj promast 84
COc1ccc(C2C(C#N)=C(N)OC3=C2C(=O)CC(C)(C)C3)cc1OC (centres undefined)	none (no result: PTEN del growth, bCat KO growth)
Cc1ccc(C(NC(=O)N2CCCCC2)=C(Cl)Cl)cc1F	none (no result: Insulin prom inh)
CS(=O)(=O)c1ccc2nc(NC(=O)c3cc(-c4ccccc4)nn3-c3ccccc3)sc2c1	Lmaj promast 100
Cc1ccccc1OCC(=O)N/N=C/C=C/c1ccccc1	none (no result: PTEN del growth, bCat KO growth)
N#Cc1c(-c2ccccc2F)cc(-c2cccnc2)nc1N	Lmaj promast 71
CN(C)c1ccc(/C=C/c2ccc3ccccc3[n+]2C)cc1	PTEN del growth 2.0, Autophagy mod active, Insulin prom up inconclusive, Lmaj promast 100.4, bCat KO growth 2.1 (no result: Insulin prom inh)
O=C(OCc1ccccc1)N1CCCC1/C=C/CN1CCOCC1 (centres undefined)	Lmaj promast 81.9 (no result: PTEN del growth, Insulin prom inh, bCat KO growth)
c1ccn2cc(-c3ccc4c(c3)OCCO4)nc2c1	Insulin prom inh 71 (no result: PTEN del growth, bCat KO growth)
CCCCOC(=O)/C(=C/C=C/c1ccccc1)NC(=O)c1ccccc1	none (no result: PTEN del growth, bCat KO growth)
O=C(N=Nc1c(O)n(Cc2ccccc2)c2ccccc12)c1ccc(O)cc1	Lmaj promast 91
CN(C)CCCNS(=O)(=O)c1ccc(N2CCC(c3ccc(Cl)cc3)=N2)cc1	PTEN del growth 1.1, Autophagy mod inconclusive, Insulin prom up inconclusive, Lmaj promast 100.5, bCat KO growth 1.2
N#CC(c1ccccc1)C1CCN(Cc2ccccc2)CC1 (centres undefined)	Lmaj promast 88 (no result: Insulin prom up)

Assay outcomes as filed in PubChem BioAssay.
